Assay [1] can be described thus: antimalarial activity against Dd2 strain (AID 2302;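 active = growth inhibition above 50% at the single 2 µM test dose, taken to imply half-maximal potency below 2 µM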;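 also: 0% = DMSO untreated growth and 100% = chloroquine plus artemisinin killed control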). Particulars: P. falciparum Dd2 in RBCs, LDH growth readout, 72 h; at 2 µM; active compounds read high.
The nature of assay [2]: human hepatoma cell viability loss – ATP luminescence, cytotoxicity control for P. falciparum antimalarial project, primary screen (AID 2303;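 active = inhibition above 50%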;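 also: 0% = DMSO wells and 100% = digitonin-killed cells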). To be noted: HepG2 viability, 24-48 h, at 10 µM, active compounds read high.
Assay [3] has as its target L-lactate dehydrogenase (Plasmodium falciparum (isolate CDC / Honduras)) (UniProt Q27743). Put plainly: PfLDH activity inhibition – cell lysate, 3D7 strain, counter-screen for P. falciparum growth inhibition project (AID 2304).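 Also: 0% = vehicle and 100% = reference inhibitor.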 To be noted: P. falciparum 3D7 crude extract, LDH APAD/NBT absorbance; at 2 µM; active compounds read high. (A counterscreen serves to expose hits that act by an unwanted route or on another target.)

The nature of assay [4]: inhibition of 3D7 malaria parasite growth – strain 3D7 (AID 2306).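 Also: 0% = DMSO wells and 100% = chloroquine plus artemisinin control wells.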 To be noted: P. falciparum 3D7 erythrocytic growth, LDH absorbance, 72 h; at 2 µM; active compounds read high.
The target of assay [5] is Calcium-dependent protein kinase 1 (Plasmodium falciparum (isolate 3D7)) (UniProt P62344). Put plainly: PfCDPK1 kinase inhibitors, biochemical, TCAMS library (AID 1159585; cut-off not given, nearly all actives have IC50 up to about 0.98 µM;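 also: inhibitors leave more ATP so luminescence rises with inhibition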). Particulars: recombinant PfCDPK1, Kinase-Glo ATP depletion luminescence.
Assay [6] addresses Plasmodium falciparum protein kinase 6 (PK6, PF3D7_1337100) (UniProt Q8IDW1). Put plainly: PfPK6 kinase inhibitors, biochemical, TCAMS library (AID 1159586). Particulars: recombinant PfPK6, Kinase-Glo ATP depletion luminescence. A general note: Kinase-Glo reads ATP consumption through a luciferase reaction.
Assay [7] deals with Protein kinase 7 (PK7), Plasmodium falciparum 3D7 (PF3D7_0213400) (UniProt Q7YTF7). Put plainly: inhibition of Plasmodium PK7 catalytic activity – biochemical, TCAMS antimalarial set, Kinase-Glo luminescence (AID 1159587). To be noted: recombinant PfPK7, Kinase-Glo ATP depletion luminescence.
In assay [8] the target is Calcium-dependent protein kinase 4 (Plasmodium falciparum (isolate 3D7)) (UniProt Q8IBS5). Briefly: PfCDPK4 kinase inhibitors, biochemical, TCAMS library (AID 1159588; cut-off not given, nearly all actives have IC50 up to about 0.91 µM). Particulars: recombinant PfCDPK4, Kinase-Glo ATP depletion luminescence.

This is an account of results in PubChem BioAssay.

Values without a mark were called inactive. For some of these results: Entries with a potency or affinity are not part of this list. The source made the active and inactive calls. Unless noted, no rule for the calls is given here.

Sequence of Calcium-dependent protein kinase 4 (Plasmodium falciparum (isolate 3D7)) (Q8IBS5 whole entry, looked up): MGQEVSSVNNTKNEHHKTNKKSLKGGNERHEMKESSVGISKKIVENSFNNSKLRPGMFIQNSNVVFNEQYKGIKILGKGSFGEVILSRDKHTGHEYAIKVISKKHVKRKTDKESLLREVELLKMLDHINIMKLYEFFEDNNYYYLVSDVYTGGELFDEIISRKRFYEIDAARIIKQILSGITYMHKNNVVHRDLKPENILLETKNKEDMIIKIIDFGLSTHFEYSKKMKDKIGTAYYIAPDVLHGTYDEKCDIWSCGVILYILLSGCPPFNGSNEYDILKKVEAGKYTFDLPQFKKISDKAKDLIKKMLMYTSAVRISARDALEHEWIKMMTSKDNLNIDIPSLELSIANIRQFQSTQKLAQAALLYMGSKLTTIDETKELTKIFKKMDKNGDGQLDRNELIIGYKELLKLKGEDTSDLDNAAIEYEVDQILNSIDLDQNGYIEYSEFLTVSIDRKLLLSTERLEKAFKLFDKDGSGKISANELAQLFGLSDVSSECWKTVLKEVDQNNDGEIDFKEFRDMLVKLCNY
Sequence of Protein kinase 7 (PK7), Plasmodium falciparum 3D7 (PF3D7_0213400) (Q7YTF7 1-343): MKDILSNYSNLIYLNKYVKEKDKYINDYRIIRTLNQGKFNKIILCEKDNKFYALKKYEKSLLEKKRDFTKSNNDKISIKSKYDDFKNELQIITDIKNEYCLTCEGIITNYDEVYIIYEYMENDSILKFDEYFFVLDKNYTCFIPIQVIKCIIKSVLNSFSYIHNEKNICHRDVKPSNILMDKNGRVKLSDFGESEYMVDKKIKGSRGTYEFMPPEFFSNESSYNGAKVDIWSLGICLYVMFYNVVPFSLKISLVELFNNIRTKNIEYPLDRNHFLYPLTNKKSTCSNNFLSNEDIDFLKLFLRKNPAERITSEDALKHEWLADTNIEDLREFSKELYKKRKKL
Sequence of Plasmodium falciparum protein kinase 6 (PK6, PF3D7_1337100) (Q8IDW1 1-305): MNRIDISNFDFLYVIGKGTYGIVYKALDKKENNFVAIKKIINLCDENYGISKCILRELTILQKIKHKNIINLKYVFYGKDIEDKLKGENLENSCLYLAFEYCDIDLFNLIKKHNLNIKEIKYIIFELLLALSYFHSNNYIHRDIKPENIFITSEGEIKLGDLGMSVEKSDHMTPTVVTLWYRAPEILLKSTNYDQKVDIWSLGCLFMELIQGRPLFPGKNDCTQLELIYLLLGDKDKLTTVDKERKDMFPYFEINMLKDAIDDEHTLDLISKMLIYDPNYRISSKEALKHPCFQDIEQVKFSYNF
Sequence of Calcium-dependent protein kinase 1 (Plasmodium falciparum (isolate 3D7)) (P62344 whole entry, looked up): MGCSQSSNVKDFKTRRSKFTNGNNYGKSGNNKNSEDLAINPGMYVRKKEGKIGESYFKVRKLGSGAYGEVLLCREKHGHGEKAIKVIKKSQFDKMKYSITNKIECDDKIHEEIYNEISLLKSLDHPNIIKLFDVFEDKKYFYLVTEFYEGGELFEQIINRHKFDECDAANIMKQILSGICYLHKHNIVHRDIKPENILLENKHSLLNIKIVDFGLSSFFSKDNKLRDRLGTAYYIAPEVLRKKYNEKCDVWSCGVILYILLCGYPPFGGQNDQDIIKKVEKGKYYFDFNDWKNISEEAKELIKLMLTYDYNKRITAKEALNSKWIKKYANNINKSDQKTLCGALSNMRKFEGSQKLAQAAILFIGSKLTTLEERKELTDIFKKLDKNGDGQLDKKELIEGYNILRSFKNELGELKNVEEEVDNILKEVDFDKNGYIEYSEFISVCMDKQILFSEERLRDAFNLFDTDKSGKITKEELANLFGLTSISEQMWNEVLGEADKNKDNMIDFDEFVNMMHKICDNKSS
Sequence of L-lactate dehydrogenase (Plasmodium falciparum (isolate CDC / Honduras)) (Q27743 whole entry, looked up): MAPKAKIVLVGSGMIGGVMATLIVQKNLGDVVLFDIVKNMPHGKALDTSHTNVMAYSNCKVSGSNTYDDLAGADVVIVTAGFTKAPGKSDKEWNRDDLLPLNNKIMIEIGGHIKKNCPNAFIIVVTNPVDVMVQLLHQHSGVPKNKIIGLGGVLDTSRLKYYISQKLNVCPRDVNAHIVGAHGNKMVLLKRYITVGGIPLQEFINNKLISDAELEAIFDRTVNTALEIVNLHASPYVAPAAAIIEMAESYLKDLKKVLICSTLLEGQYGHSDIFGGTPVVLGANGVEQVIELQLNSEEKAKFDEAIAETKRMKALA

What is called inhibition is the drop in the measured response relative to a control, in per cent. `O=C(/C=C/c1ccc(Cl)c(Cl)c1)NCCCCCN1CCC(NC(=O)c2cccc(Cl)c2)CC1`: the values for the growth inhibition in assay [1] and in assay [4] were 23% and 98% (active), respectively. For the same molecule, the inhibition was 12% in assay [2] and -6% in assay [3]. Besides, the result in assay [5], in assay [6], in assay [7] and in assay [8] was inactive.
For `COc1cccc(CN2Cc3ccccc3OC3(CCN(Cc4c[nH]c5cnccc45)CC3)C2)c1`, the growth inhibition in assay [1] and in assay [4] was 83% (active) each time. For the same molecule, the inhibition in assay [2] was 39%; in assay [3] it was -3%. In addition, the outcome in assay [5], in assay [6], in assay [7] and in assay [8] was inactive.
Take `CC(=O)c1ccc2c(c1)CCN(CCC1CCC(NC(=O)c3cc4ccccc4[nH]3)CC1)CC2` (stereo not given): the growth inhibition is 47% in assay [1] and 86% (active) in assay [4]. In addition, the inhibition in assay [2] is 64% (active); in assay [3], 2%. Further, the outcome in assay [5], in assay [6], in assay [7] and in assay [8] was inactive.
Take `O=C(Nc1ccon1)c1cc(-c2cccnc2)nc2ccc(Cl)cc12`: the growth inhibition in assay [1] was 76% (active); in assay [4] it was 98% (active). The inhibition in assay [2] is -4%; in assay [3], 6%. Besides, the outcome in assay [5], in assay [6], in assay [7] and in assay [8] was inactive.
Turning to `CCOC(=O)NCC(=O)Nc1cccc(-c2cccc(-c3nc4c(C)cccc4[nH]3)c2)c1`, the growth inhibition in assay [1] was 35%; in assay [4] it was 88% (active). For the same molecule, the values for the inhibition in assay [2] and in assay [3] were 14% and 1%, respectively. The result in assay [5], in assay [6], in assay [7] and in assay [8] was inactive.
For `CCOC(=O)CCCOc1c(OC)cc(Cc2cnc(N)nc2N)cc1OC`, the growth inhibition in assay [1] was 7%; in assay [4] it was 96% (active). The results for the inhibition in assay [2] and in assay [3] were 10% and 8%, respectively. The result in assay [5], in assay [6], in assay [7] and in assay [8] was inactive.
As for `O=C(NCCCCN1CCC(O)(c2ccc3c(c2)OCO3)CC1)c1ccc(NC(=O)c2ccc(Cl)cc2)cc1`, the growth inhibition was 6% in assay [1] and 86% (active) in assay [4]. Besides, the values for the inhibition in assay [2] and in assay [3] were 15% and -1%, respectively. The result in assay [5], in assay [6], in assay [7] and in assay [8] was inactive.
Consider `O=C(NC1CCN(Cc2cccc(C(F)(F)F)c2)CC1)c1ccc(-c2cccc(Cl)c2)s1`, for which the growth inhibition in assay [1] was 33%; in assay [4], 89% (active). Besides, the inhibition was 26% in assay [2] and -1% in assay [3]. Also, the outcome in assay [5], in assay [6], in assay [7] and in assay [8] was inactive.
On to `CN1CCN(CCCN(Cc2csc(-c3ccc(CNCc4ccccc4)cc3)n2)C(=O)Nc2cccc(Cl)c2)CC1`, for which the results for the growth inhibition in assay [1] and in assay [4] were 67% (active) and 102% (active), respectively. Also, the results for the inhibition in assay [2] and in assay [3] were 32% and -5%, respectively. In addition, the result in assay [5], in assay [6], in assay [7] and in assay [8] was inactive.
In the case of `COc1ccc(CNC2CCN(C)CC2)cc1-c1ccc(S(=O)(=O)NC2CCC2)cc1`, the growth inhibition in assay [1] was 76% (active); in assay [4] it was 98% (active). For the same molecule, the inhibition is 58% (active) in assay [2] and 1% in assay [3]. The outcome in assay [5], in assay [6], in assay [7] and in assay [8] was inactive.
In the case of `COc1cc2c(=O)c(Cc3ccc(Cl)cc3)c(C)[nH]c2cc1F`, the growth inhibition in assay [1] was 28%; in assay [4] it was 85% (active). Further, the inhibition in assay [2] was 13%; in assay [3], 1%. For the same molecule, the outcome in assay [5], in assay [6], in assay [7] and in assay [8] was inactive.
As to `Cc1nc(-c2ccc(-c3ccc(C(=O)Nc4ccc(C(C)C)c(OCCN(C)C)c4)cc3)c(C)c2)no1`, the growth inhibition in assay [1] is 45%; in assay [4], 99% (active). The inhibition was 49% in assay [2] and -2% in assay [3]. In addition, the outcome in assay [5], in assay [6], in assay [7] and in assay [8] was inactive.
In the case of `COc1ccc(-n2ccnc2SCC(=O)Nc2cccc(C(F)(F)F)c2)c(OC)c1`, the growth inhibition was 88% (active) in assay [1] and 98% (active) in assay [4]. Also, the inhibition in assay [2] was -10%; in assay [3], 3%. The outcome in assay [5], in assay [6], in assay [7] and in assay [8] was inactive.
As to `O=C(/C=C/c1ccc(Cl)c(Cl)c1)NCCCCCN1CCC(NC(=O)Nc2ccc(C(F)(F)F)cc2)C1` (stereo not given), the growth inhibition was 6% in assay [1] and 100% (active) in assay [4]. Besides, the results for the inhibition in assay [2] and in assay [3] were 11% and -2%, respectively. Also, the outcome in assay [5], in assay [6], in assay [7] and in assay [8] was inactive.
`COC(=O)c1ccc(NC(=O)c2ccc(CCN3CCC(c4nc(COCC(F)(F)F)c(-c5ccc(F)cc5)o4)CC3)cc2)cc1`: the growth inhibition is 37% in assay [1] and 89% (active) in assay [4]. Besides, the inhibition in assay [2] was 22%; in assay [3], -5%. Further, the result in assay [5], in assay [6], in assay [7] and in assay [8] was inactive.
Consider `CN1CCCC(CN2CCN(Cc3cccc(-c4ccc(-c5nc6ccc(C(F)(F)F)cc6[nH]5)cc4)c3)CC2)C1` (stereo not given), for which the figures for the growth inhibition in assay [1] and in assay [4] were 96% (active) and 99% (active), respectively. Also, the inhibition was 100% (active) in assay [2] and 5% in assay [3]. Moreover, the outcome in assay [5], in assay [6], in assay [7] and in assay [8] was inactive.
With `Cn1nc(-c2ccccc2F)c2cc(C(=O)NC3CCN(Cc4ccccc4)CC3)sc21`, the values for the growth inhibition in assay [1] and in assay [4] were 34% and 97% (active), respectively. Besides, the inhibition in assay [2] was 5%; in assay [3] it was 3%. Moreover, the outcome in assay [5], in assay [6], in assay [7] and in assay [8] was inactive.
Regarding `N=c1c2c(n(Cc3cccc(Cl)c3)c3c1CCC3)CCCC2`, the growth inhibition in assay [1] is 86% (active); in assay [4], 97% (active). Moreover, the inhibition in assay [2] was -5%; in assay [3], -1%. The result in assay [5], in assay [6], in assay [7] and in assay [8] was inactive.
Take `CCc1ccc(CN2CCC(CNC(=O)c3cc(-c4cccc(F)c4)cs3)C2)cc1` (stereo not given): the growth inhibition was 4% in assay [1] and 84% (active) in assay [4]. Also, the results for the inhibition in assay [2] and in assay [3] were 23% and 2%, respectively. Moreover, the outcome in assay [5], in assay [6], in assay [7] and in assay [8] was inactive.
For `CC(C)c1ccc(CN2CCC(NC(=O)c3ccc(-c4cccc(F)c4)s3)CC2)cc1`, the values for the growth inhibition in assay [1] and in assay [4] were 12% and 83% (active), respectively. Also, the inhibition is 47% in assay [2] and 3% in assay [3]. Besides, the result in assay [5], in assay [6], in assay [7] and in assay [8] was inactive.
